The text below walks through data of PubChem BioAssay (NCATS).

The target of experiment [1] is Cytochrome P450 3A4 (Homo sapiens) (UniProt P08684). The experiment can be described thus: qHTS Assay for Inhibitors and Substrates of Cytochrome P450 3A4 (AID 884). Further: on the % scale 0 is the no-effect control and ±100 the full control effect; nearly all actives have a fitted effect of over 50% in size. In short, it runs like this:
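Luminescent readout of luciferin produced by CYP3A4 (20 nM) dealkylation of Luciferin-PPXE, 25 uM (its KM). NADPH-driven reaction ran 60 min at RT after 10 min compound preincubation; data scaled to 57 uM ketoconazole as 100% inhibition.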
(In qHTS, concentration-response curves come from the screen itself.)

Experiment [2] in a line: qHTS Assay for Lipid Storage Modulators (AID 1519; calls by dose curve). The note with it: Drosophila S3 cells, BODIPY lipid droplet/cell ratio, laser cytometry, cells loaded with oleic acid; for activity change, negative = inhibition: at 57.5 µM (top of the series). A digest of the protocol:
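Cells seeded at 5,000 per well were treated with compounds over a concentration series and loaded with oleic acid (400 uM, as added). Lipid droplet fluorescence (488 nm excitation, 500-530 nm channel) was read by laser-scanning cytometry and normalized to 20 uM Triacsin C.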

The target in experiment [3] is Ubiquitin carboxyl-terminal hydrolase 1 (Homo sapiens) (UniProt O94782). The experiment can be described thus: Inhibitors of USP1/UAF1: Pilot qHTS (AID 504865).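 Further: rhodamine fluorescence freed from ubiquitin-rhodamine substrate followed over time; top concentration of the series differs between compounds; on the % scale 0 is the no-effect control and ±100 the full control effect; nearly all actives have a fitted effect of over 35% in size.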 A digest of the protocol: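 In 50mM HEPES pH 7.8 containing 0.5mM EDTA, 1mM TCEP, 0.1 mg/ml BSA and 0.01% Tween-20, 1nM USP1/UAF1 is exposed to compound for 15 min, then Ub-Rho (150nM final) is added and fluorescence is read over time.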
Sequence of Ubiquitin carboxyl-terminal hydrolase 1 (Homo sapiens) (O94782 whole entry, looked up): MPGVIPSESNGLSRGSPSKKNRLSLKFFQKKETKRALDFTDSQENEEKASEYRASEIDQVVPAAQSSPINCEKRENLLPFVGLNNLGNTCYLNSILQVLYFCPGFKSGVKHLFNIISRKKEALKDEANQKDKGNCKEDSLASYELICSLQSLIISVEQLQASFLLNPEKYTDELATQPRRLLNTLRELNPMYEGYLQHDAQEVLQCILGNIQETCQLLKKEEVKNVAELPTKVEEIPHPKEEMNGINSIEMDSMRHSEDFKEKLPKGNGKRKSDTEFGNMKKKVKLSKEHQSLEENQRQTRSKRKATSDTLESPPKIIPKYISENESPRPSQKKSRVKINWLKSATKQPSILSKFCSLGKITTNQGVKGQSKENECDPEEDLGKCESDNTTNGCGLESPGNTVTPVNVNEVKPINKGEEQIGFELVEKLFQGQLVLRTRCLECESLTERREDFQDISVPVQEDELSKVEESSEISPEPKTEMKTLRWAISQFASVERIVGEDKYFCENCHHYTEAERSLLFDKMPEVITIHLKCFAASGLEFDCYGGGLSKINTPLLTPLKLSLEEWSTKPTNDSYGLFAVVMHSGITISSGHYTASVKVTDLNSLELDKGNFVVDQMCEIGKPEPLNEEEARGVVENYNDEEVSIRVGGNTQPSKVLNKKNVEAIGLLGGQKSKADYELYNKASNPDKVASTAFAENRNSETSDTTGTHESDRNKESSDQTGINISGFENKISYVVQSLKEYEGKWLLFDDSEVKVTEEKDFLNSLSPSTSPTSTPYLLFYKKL

Experiment [4] has as its target DNA dC->dU-editing enzyme APOBEC-3G (Homo sapiens) (UniProt Q9HC16). The experiment can be described thus: qHTS for inhibitors of Vif-A3G interactions: Validation (AID 588379). Further: 0% is about no effect. In short, it runs like this: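 Yellow fluorescence (Ex 488, Em 500-530) of Vif-coexpressing HeLa A3G-eYFP cells, scanned by Acumen cytometer, reports blocked A3G degradation. Cells plated at 700/well overnight at 37 deg C before compound addition, then a further overnight compound incubation at 37 deg C.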

Experiment [5] relates to Zika virus NS2B-NS3 protease. The experiment can be described thus: Primary screen GU AMC qHTS for Zika virus inhibitors (AID 1347154). Further: nearly all actives have a fitted effect of over 70% in size. Further: potency means the concentration at half of the fitted maximal effect.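 On activity change, negative = inhibition: 0% = no-inhibitor control and -100% = no-enzyme control.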 In short, it runs like this:
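Fluorogenic AMC-substrate cleavage by noncovalent NS2B-NS3 protease complex (25 nM, pH 8.0 Tris buffer with Tween 20) followed for 15 minutes at room temperature (~20% conversion). Percent inhibition from ex340/em450 signal change, fitted by 4-parameter Hill equation.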

The target of experiment [6] is Cytochrome P450 1A2 (Homo sapiens) (UniProt P05177). The experiment can be described thus: p450-cyp1a2 (AID 410; calls by dose curve; further: potency means the concentration at half of the fitted maximal effect;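 on activity change, negative = inhibition: -100% = full effect of reference inhibitor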). A digest of the protocol:
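20nM CYP1A2, 100uM Luciferin-ME (=Km), 100mM KPO4; cpd 10 min RT; +NADPH regen, 60 min RT; stop/detect 20 min; luminescence. Normalized to furafylline 57 uM = full inhibition.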

Experiment [7] concerns the target Glucocorticoid receptor (Homo sapiens) (UniProt P04150). The experiment can be described thus: GR-GFP Redistribution (AID 450;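 active means compounds whose dose series gives a full or clear partial fitted curve of increased nuclear translocation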; further: potency means the concentration at half of the fitted maximal effect). The note with it: U2OS GR-GFP nuclear translocation, laser cytometry, 2 h.
For experiment [8] the target is unchanged. The experiment can be described thus: GR-EFC Redistribution (AID 451; calls by dose curve; further: potency means the concentration at half of the fitted maximal effect). The note with it: CHO-K1 GR-EFC translocation, beta-gal luminescence, 2 h. A digest of the protocol: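 Translocation of GR-ED fusion to nuclear EA restores b-gal, read by luminescence after 1 h room-temperature detection. Engineered CHO-K1 biosensor cells, 1,000/well, exposed 2 h at 37 C to titrations up to 46 uM final.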

In experiment [9] the target is Mitogen-activated protein kinase 10 (Mus musculus) (UniProt Q61831). The experiment can be described thus: JNK3 AlphaScreen Assay (AID 530; active means well fitted curve in either direction with a large enough effect, not every such curve was filed as active;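 further: kinase came from lysate of stimulated human HepG2 cells; signal reports phosphorylation of biotinylated GST-cJun 1-79 at Ser73 with 10 µM ATP; on the % scale 0 is the no-effect control and ±100 the full control effect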). A digest of the protocol: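 Kinase buffer: 20 mM Tris-HCl pH 7.6, 10 mM MgCl2, 1 mM DTT, 0.1 mM Na3VO4, 0.01% Tween-20; ATP 10 uM. Substrate biotin-GST-cJun(1-79), enzyme from activated HepG2 lysates. Detection by Ser73 phospho-antibody AlphaScreen.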
(Bead proximity is the source of the signal in Alpha formats.)

The target of experiment [10] is 3',5'-cyclic-AMP phosphodiesterase 4B (Homo sapiens) (UniProt Q07343). The experiment can be described thus: qHTS Assay for Inhibitors of PDE-IV (AID 607; active means well fitted activation curve with a large enough effect in the main read-out, with a control signal flat, not every such curve was filed as active; further: % of control where 0% means no effect). In short, it runs like this:
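Live HEK293 cells with a modified cyclic nucleotide-gated (CNG) channel report intracellular cAMP via membrane-potential dye fluorescence (ex 535/em 590 nm). Endogenous PDE-IV was targeted. Compounds were tested at up to 22.9 uM final; RO 20-1724 100 uM served as control.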

The nature of experiment [11]: AP1 Signaling Pathway (AID 357; active means well fitted curve in either direction with a large enough effect, not every such curve was filed as active;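 further: ME-180 reporter cells stimulated with EGF at its EC50 level; on the % scale 0 is the no-effect control and ±100 the full control effect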). As to conditions: ME-180 AP-1-bla reporter, EGF-induced, beta-lactamase ratio, 5 h; at 38 µM (top of the series). A digest of the protocol:
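A ratiometric CCF4 readout (405 nm excitation; 460 and 530 nm emission) quantified AP-1-driven beta-lactamase in ME-180 cells after 5 h with compound and EC50 EGF; AC50 values were derived for activators and inhibitors.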

Experiment [12] can be described thus: NFAT Signaling Pathway (AID 444; active means well fitted curve in either direction with a large enough effect, not every such curve was filed as active;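 further: carbachol stimulus at about its EC50 of 1 µM final; on the % scale 0 is the no-effect control and ±100 the full control effect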). As to conditions: Jurkat NFAT-bla M1, carbachol, beta-lactamase ratio, 5 h; at 38 µM (top of the series). A digest of the protocol: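 Read-out: CCF4 FRET ratio (460 nm/530 nm) after 1 h RT dye loading, used for %activity and AC50 from titration series. Cells: Jurkat NFAT-β-lactamase/M1 line, treated with compound plus 1 uM carbachol for 5 h, 37 °C.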

Experiment [13] is described as follows: Stat Signaling Pathway (AID 446; active means well fitted curve in either direction with a large enough effect, not every such curve was filed as active;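 further: ME-180 cervical cancer cells given 40 pM IL-6 alongside compound; SIE-controlled beta-lactamase reporter measured as 460/530 nm FRET emission ratio; on the % scale 0 is the no-effect control and ±100 the full control effect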). The note with it: ME-180 (cervical carcinoma) SIE beta-lactamase reporter, IL-6 stimulated, 5 h; at 38 µM (top of the series). In short, it runs like this: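 Overnight-plated ME-180 cells bearing a STAT Inducible Element beta-lactamase reporter; 5 h co-exposure to compound and 40 pM IL-6; values normalized to 300 pM IL-6 and 125 nM JAK inhibitor controls.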

The target of experiment [14] is Cytochrome P450 2C9 (Homo sapiens) (UniProt P11712). The experiment can be described thus: qHTS Assay for Inhibitors and Substrates of Cytochrome P450 2C9 (AID 883). Further: on the % scale 0 is the no-effect control and ±100 the full control effect; nearly all actives have a fitted effect of over 60% in size. A digest of the protocol: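 Turnover of Luciferin-H (100uM, KM) by 10nM human CYP2C9 was measured over 60 min at 37C with NADPH regeneration; inhibitors and some substrates reduce luminescence. Data normalized to sulphaphenazole 57uM.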
Sequence of Cytochrome P450 2C9 (Homo sapiens) (P11712 whole entry, looked up): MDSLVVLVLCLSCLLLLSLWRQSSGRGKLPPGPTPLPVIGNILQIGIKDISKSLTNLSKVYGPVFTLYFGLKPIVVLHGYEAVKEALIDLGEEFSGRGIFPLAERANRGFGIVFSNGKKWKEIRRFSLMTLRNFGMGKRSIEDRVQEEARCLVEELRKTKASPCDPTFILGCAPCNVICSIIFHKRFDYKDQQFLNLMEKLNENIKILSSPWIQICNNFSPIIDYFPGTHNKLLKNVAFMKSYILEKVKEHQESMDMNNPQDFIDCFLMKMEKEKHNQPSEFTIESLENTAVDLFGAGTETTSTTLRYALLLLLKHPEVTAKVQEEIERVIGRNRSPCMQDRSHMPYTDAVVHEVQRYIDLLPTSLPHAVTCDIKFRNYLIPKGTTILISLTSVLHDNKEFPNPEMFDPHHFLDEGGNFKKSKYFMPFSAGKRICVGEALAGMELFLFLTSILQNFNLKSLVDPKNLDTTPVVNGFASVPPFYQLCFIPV

Experiment [15] deals with Cytochrome P450 2D6 (Homo sapiens) (UniProt P10635). The experiment can be described thus: qHTS Assay for Inhibitors and Substrates of Cytochrome P450 2D6 (AID 891). Further: nearly all actives have a fitted effect of over 60% in size. Further: potency means the concentration at half of the fitted maximal effect. A digest of the protocol:
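Luminescent read-out of luciferin formed by 5 nM human CYP2D6 demethylating 30 uM Luciferin-ME EGE (Km level) over 60 min at room temperature after NADPH regeneration addition. Data normalized to full inhibition by 1.43 uM quinidine.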

The target in experiment [16] is Cytochrome P450 2C19 (Homo sapiens) (UniProt P33261). The experiment can be described thus: qHTS Assay for Inhibitors and Substrates of Cytochrome P450 2C19 (AID 899). Further: nearly all actives have a fitted effect of over 60% in size. Further: potency means the concentration at half of the fitted maximal effect. In short, it runs like this: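 Reactions contain 5nM enzyme, 10uM Luciferin-H EGE (KM) and 50mM KPO4; compound preincubates 10 min at 37C, NADPH regeneration starts turnover for 60 min. Luminescence after detection reagent gives activity.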
Sequence of Cytochrome P450 2C19 (Homo sapiens) (P33261 whole entry, looked up): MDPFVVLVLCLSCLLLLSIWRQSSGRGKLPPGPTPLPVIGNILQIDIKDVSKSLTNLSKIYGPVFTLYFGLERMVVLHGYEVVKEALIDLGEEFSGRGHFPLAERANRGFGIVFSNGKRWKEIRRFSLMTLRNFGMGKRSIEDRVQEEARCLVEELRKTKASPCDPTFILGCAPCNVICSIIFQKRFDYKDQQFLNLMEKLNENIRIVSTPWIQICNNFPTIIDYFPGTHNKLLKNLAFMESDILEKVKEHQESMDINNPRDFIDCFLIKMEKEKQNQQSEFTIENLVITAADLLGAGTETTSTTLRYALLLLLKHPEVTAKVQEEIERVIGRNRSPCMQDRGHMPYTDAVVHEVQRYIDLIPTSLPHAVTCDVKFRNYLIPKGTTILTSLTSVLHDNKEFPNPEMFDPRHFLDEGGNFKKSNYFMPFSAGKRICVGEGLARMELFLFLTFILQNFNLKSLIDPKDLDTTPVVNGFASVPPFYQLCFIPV

A short description of experiment [17]: qHTS Assay for Identification of Small Molecule Agonists for Thrombopoietin (TPO) Signaling Pathway (AID 917). Further: on the % scale 0 is the no-effect control and ±100 the full control effect. A digest of the protocol: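 Cell-based luciferase reporter screen. Mouse Ba/F3 line stably expressing human TPO receptor; IL-3 removed overnight before plating. Co-treatment with compound and EC50 TPO (26 pM), 24 hrs at 37 C, then luminescence.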

For experiment [18], the target named is Muscarinic acetylcholine receptor M1 (Rattus norvegicus) (UniProt P08482). The experiment can be described thus: qHTS Assay for Antagonists of Acetylcholine Muscarinic M1 Receptor: Measurement of IP-One Response (AID 944). Further: nearly all actives have a fitted effect of over 75% in size. In short, it runs like this:
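Read-out: HTRF competition between d2-IP1 and Eu-cryptate anti-IP1 antibody, emission 620 and 665 nm. Stimulus was carbachol, EC80 (200 nM), for 30 min in M1-CHO cells (rat receptor), after 10 min compound pre-treatment.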

Experiment [19] addresses Pyruvate kinase (Leishmania mexicana) (UniProt Q27686). The experiment can be described thus: qHTS Validation Assay for Inhibitors of Leishmania Mexicana Pyruvate Kinase (AID 945).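 Further: 0% = DMSO only neutral control wells.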 A digest of the protocol: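 Substrate mix (0.5 mM PEP, 0.1 mM ADP, 7 mM MgCl2, 50 mM KCl, pH 7.2 imidazole) received compound by pin tool, then 0.2 nM LmPYK E451W. After 1 h at room temperature, PKLight was added and luminescence measured.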

The target in experiment [20] is Pyruvate kinase PKM (Homo sapiens) (UniProt P14618). The experiment can be described thus: qHTS Assay for Activators of Human Muscle Pyruvate Kinase (AID 954; active means well fitted curve in the direction sought with a large enough effect, not every such curve was filed as active;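 further: 0% = uninhibited enzyme and -100% = no enzyme or full thiadiazolimine inhibition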). A digest of the protocol:
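Screening used highly purified human pyruvate kinase M2 under submaximal activity, with PEP at its Km and ADP below Km. After an hour at room temperature, ATP was read by luciferase luminescence.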

The target in experiment [21] is Alpha-galactosidase A (Homo sapiens) (UniProt P06280). The experiment can be described thus: Counterscreen for Glucocerebrosidase Inhibitors: qHTS Assay for Human alpha-Galactosidase at pH 4.5 (AID 992). Further: 0% is about no effect. In short, it runs like this:
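Each compound is preincubated briefly with 2 nM enzyme before substrate addition (80 uM); plates then sit 20 min at ambient temperature, are quenched with 1M NaOH/1M glycine, and read fluorometrically.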
A general note: Counterscreens check selectivity or assay interference.

Experiment [22] concerns the target alpha-glucosidase (Oryza sativa, rice) (UniProt Q653V4). The experiment can be described thus: Counterscreen for Glucocerebrosidase Inhibitors: qHTS Assay for Rice alpha-Glucosidase at pH 5.0 (AID 997).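 Further: 0% = full activity with enzyme and -100% = basal without enzyme.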 In short, it runs like this:
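Endpoint fluorogenic assay at pH 5.0: compounds (0.7 nM to 77 uM) titrated against 4 nM rice enzyme and 400 uM 4-MU-alpha-glucoside for 20 min at room temperature; NaOH/glycine stop, read ex 365/em 440 nm, Hill-fitted AC50.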

For experiment [23], the target named is Cytochrome P450 3A4 (Homo sapiens) (UniProt P08684). The experiment can be described thus: qHTS Assay for Activators of Cytochrome P450 3A4 (AID 885). Further: nearly all actives have a fitted effect of over 65% in size. A digest of the protocol:
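Using 20nM recombinant human CYP3A4 in potassium phosphate (200mM), substrate Luciferin-PPXE at 25uM, luminescent luciferin detection followed a 60-min RT NADPH reaction; data scaled to 57 uM ketoconazole.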

The mark [24] stands for this setting: measured here: cell count channel max response.
The mark [25] stands for this setting: measured here: lipid channel max response.

Structures are written as SMILES. Inconclusive results are not listed. Activity calls are given as the source filed them. Unless noted, the call rests on the fitted dose curve; in most records, active means well fitted curve in the direction sought with a large enough effect; inconclusive means small, poorly fitted or top-dose-only effect, or another doubt; inactive means no such curve, though single readings can be large; an effect the other way counts as inactive or inconclusive.

Sequence of Cytochrome P450 2D6 (Homo sapiens) (P10635 whole entry, looked up): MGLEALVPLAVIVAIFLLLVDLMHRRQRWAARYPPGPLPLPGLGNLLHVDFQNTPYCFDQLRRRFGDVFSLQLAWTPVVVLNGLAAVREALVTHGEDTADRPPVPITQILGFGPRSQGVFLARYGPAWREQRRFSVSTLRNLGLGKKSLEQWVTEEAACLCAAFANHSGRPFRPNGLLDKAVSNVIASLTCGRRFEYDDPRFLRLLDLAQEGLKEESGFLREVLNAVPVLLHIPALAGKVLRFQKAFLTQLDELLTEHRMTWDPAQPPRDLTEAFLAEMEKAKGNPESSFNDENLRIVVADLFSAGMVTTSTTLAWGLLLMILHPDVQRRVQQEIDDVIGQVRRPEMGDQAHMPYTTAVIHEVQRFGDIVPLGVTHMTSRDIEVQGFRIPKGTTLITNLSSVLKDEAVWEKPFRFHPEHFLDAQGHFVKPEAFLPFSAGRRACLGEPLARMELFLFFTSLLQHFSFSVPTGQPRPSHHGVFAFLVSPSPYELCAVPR
Sequence of DNA dC->dU-editing enzyme APOBEC-3G (Homo sapiens) (Q9HC16 whole entry, looked up): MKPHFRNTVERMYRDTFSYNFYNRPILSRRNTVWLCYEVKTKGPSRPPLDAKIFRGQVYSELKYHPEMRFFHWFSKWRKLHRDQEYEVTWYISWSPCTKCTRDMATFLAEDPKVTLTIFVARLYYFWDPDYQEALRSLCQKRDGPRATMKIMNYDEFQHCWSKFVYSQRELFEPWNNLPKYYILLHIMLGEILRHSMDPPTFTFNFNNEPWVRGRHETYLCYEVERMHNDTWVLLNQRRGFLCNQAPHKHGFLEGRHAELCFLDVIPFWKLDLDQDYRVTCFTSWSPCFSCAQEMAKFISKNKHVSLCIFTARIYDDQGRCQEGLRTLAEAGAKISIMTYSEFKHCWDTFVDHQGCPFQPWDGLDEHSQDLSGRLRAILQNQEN
Sequence of Glucocorticoid receptor (Homo sapiens) (P04150 whole entry, looked up, the tested form may be a part): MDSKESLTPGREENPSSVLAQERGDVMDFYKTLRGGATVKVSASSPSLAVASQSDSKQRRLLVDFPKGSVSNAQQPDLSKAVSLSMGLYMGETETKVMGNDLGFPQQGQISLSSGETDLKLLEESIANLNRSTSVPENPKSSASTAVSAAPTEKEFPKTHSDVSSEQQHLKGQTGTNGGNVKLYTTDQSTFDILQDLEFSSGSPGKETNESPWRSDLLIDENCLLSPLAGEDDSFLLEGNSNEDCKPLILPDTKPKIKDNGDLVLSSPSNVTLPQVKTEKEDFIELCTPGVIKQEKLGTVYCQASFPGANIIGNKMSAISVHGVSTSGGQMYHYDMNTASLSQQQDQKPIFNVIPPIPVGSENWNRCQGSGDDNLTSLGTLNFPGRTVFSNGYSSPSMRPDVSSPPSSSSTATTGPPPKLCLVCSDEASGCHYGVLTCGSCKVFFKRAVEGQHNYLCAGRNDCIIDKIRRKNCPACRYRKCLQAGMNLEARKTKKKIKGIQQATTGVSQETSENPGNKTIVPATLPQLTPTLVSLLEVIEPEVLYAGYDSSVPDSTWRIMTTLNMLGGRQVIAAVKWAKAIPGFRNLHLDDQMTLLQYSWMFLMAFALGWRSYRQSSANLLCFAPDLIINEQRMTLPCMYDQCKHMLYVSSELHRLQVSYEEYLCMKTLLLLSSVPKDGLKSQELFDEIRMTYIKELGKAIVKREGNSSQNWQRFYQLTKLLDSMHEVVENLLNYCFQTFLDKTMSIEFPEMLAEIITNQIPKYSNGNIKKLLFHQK
Sequence of 3',5'-cyclic-AMP phosphodiesterase 4B (Homo sapiens) (Q07343 whole entry, looked up): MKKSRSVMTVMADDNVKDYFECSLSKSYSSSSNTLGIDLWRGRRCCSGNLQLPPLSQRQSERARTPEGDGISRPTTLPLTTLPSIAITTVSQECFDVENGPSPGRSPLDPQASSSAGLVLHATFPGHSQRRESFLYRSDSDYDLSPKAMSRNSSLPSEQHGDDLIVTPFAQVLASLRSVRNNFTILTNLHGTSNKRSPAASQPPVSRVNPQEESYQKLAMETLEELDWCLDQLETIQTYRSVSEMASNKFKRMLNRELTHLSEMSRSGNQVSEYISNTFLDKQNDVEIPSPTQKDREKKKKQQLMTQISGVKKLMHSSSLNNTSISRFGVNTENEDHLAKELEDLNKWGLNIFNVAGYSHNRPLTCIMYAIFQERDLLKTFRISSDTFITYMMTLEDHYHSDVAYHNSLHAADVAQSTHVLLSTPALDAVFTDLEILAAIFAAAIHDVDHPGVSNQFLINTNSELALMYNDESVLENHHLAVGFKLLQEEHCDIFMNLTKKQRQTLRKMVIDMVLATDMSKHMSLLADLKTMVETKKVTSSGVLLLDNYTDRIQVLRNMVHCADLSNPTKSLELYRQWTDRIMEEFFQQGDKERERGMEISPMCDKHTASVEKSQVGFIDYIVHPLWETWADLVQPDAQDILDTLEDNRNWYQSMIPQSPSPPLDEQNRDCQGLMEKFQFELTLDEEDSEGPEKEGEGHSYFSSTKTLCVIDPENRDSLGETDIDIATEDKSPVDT
Sequence of Cytochrome P450 1A2 (Homo sapiens) (P05177 whole entry, looked up): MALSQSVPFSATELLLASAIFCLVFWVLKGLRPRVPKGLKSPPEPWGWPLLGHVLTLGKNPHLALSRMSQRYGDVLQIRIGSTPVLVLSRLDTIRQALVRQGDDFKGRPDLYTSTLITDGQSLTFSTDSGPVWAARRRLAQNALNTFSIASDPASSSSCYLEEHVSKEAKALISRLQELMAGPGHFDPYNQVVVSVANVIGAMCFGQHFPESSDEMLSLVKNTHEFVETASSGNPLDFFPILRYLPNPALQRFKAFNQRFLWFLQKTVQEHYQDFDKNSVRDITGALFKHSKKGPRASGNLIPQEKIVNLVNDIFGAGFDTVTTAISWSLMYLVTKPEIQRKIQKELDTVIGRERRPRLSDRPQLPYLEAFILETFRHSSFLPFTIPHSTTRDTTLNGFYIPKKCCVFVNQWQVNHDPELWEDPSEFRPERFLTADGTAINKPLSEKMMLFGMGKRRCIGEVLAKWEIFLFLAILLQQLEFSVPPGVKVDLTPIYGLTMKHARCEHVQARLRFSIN

Regarding `NC(N)=NCCC[C@@H](N)C(=O)O`, the Potency entry in experiment [1], in experiment [3], in [4] and in experiment [5] was “inactive” throughout. Further, in [2], the activity change, negative = inhibition was -2.14% (inactive). In addition, the max response was -17.8% in [2] (setting [24]) and -21.4% in experiment [2] (setting [25]).

In the case of `C[C@H](N)C(=O)O`, the Potency entry in [6], in experiment [9], in [10], in [3], in [4] and in [5] was “inactive” each time. The Potency in experiment [7] and in experiment [8] was > 46 µM (inactive) each time. Besides, the activity change, negative = inhibition in experiment [2] was 1.23% (inactive). The max response in experiment [2] (setting [24]) is -6.7%; in experiment [2] (setting [25]), -5.58%.

In the case of `COc1cc2nc(N3CCN(C(=O)[C@H]4CCCO4)CC3)nc(N)c2cc1OC`, the figures for the activity change, negative = inhibition in experiment [11] and in experiment [12] were 14.3% (inactive) and -4.26% (inactive), respectively. In addition, in experiment [13], the activity, negative = inhibition is 7.77% (inactive). Further, the Potency in experiment [7] was > 46 µM (inactive); in [8], > 46 µM (inactive); in experiment [5] it was 26.7 µM (active). In addition, the Potency result in experiment [10], in [14], in experiment [15], in [16], in experiment [17] and in experiment [18] was “inactive” throughout. Moreover, the Potency entry in [19] and in experiment [4] was “inactive” each time. Moreover, the call in experiment [20], in [21] and in experiment [22] was inactive.

Regarding `CCCN(CCC)C[C@@H]1CCCCN1CCNC(=O)N1c2ccccc2C(=O)Nc2cccnc21`, the Potency in [6] is 25.1 µM (active); in experiment [7] it was > 46 µM (inactive); in experiment [8] it was > 46 µM (inactive); in experiment [15] it was 2.51 µM (active); in experiment [16], 7.94 µM (active). Besides, the Potency result in experiment [9], in experiment [14], in [23], in [3], in [4] and in experiment [5] was “inactive” each time. Moreover, the activity change, negative = inhibition in experiment [2] is -0.0589% (inactive). Also, the max response in experiment [2] (setting [24]) is -8.98%; in experiment [2] (setting [25]), -7.53%.
